Common to all, as to experiment: PBM binding z-score (relative to random genomic background probes); higher = stronger binding; sequences stand for … in GC…GCGATTGACAGCGTAGAATGAAGG
In experiment [1] the test system is FXR:RXRa (NR concentration 270 nM, RXRa partner concentration 90 nM). An outline of the steps:
(§1)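 Binding buffer was PBS pH 7.4 with 2% milk, 0.02% Triton X-100, 1 mM DTT, 0.2 mg/mL BSA and 0.4 mg/ml salmon testes DNA. In it, ligand-free nuclear receptor dimers were incubated 1 h on custom Agilent 4×180K protein-binding microarrays carrying double-stranded probes. Antibodies against each partner (one per run) detected binding, and z-scores were calculated against random background probes after regression normalization of scanned fluorescence.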

For experiment [2], the system named is LXRa:RXRa (NR concentration 270 nM, RXRa partner concentration 90 nM). An outline of the steps:
as §1

The subject of experiment [3] is LXRa homodimer (NR concentration 270 nM). In outline: as §1
The subject of experiment [4] is LXRb:RXRa (NR concentration 270 nM, RXRa partner concentration 90 nM). An outline of the steps: as §1
In experiment [5] the test system is LXRb homodimer (NR concentration 270 nM). An outline of the steps:
as §1

Experiment [6] concerns PPARa:RXRa (NR concentration 270 nM, RXRa partner concentration 90 nM). In outline:
as §1

Experiment [7] concerns PPARg:RXRa (NR concentration 180 nM, RXRa partner concentration 90 nM). An outline of the steps: as §1
The subject of experiment [8] is PPARg:RXRa 270nM:90nM, anti-RXR (NR concentration 270 nM, RXRa partner concentration 90 nM). An outline of the steps:
as §1

Experiment [9] has as its system PPARg:RXRa 30nM:10nM, anti-RXR (NR concentration 30 nM, RXRa partner concentration 10 nM). An outline of the steps:
as §1

The test system of experiment [10] is PPARg:RXRa 90nM:30nM, anti-RXR (NR concentration 90 nM, RXRa partner concentration 30 nM). In outline: as §1
Experiment [11] concerns PPARg:RXRa DBDmut IVT, anti-RXR (DBD mutation: RXRa K156A/R161A, NR concentration 270 nM, RXRa partner concentration 90 nM). An outline of the steps: as §1
Experiment [12] deals with PPARg:RXRa IVT, anti-PPARg (NR concentration 270 nM, RXRa partner concentration 90 nM). An outline of the steps:
as §1

Experiment [13] relates to PPARg DBDmut:RXRa IVT, anti-PPARg (DBD mutation: PPARg1 K132A/R137A, NR concentration 270 nM, RXRa partner concentration 90 nM). In outline: as §1
The subject of experiment [14] is PPARg DBDmut IVT, anti-PPARg (DBD mutation: PPARg1 K132A/R137A, NR concentration 270 nM). In outline:
as §1

The subject of experiment [15] is PPARg homodimer (NR concentration 180 nM). An outline of the steps:
as §1

The subject of experiment [16] is PXR:RXRa (NR concentration 270 nM, RXRa partner concentration 90 nM). In outline:
as §1

Experiment [17] has as its system PXR homodimer (NR concentration 270 nM). In outline:
as §1

Experiment [18] concerns RARa:RXR (NR concentration 270 nM, RXRa partner concentration 90 nM). In outline: as §1
Experiment [19] has as its system RARa homodimer (NR concentration 270 nM). An outline of the steps:
as §1

In experiment [20] the test system is RARb:RXRa (NR concentration 270 nM, RXRa partner concentration 90 nM). An outline of the steps: as §1

Take CCTCGGAGGACAGAAGGTCAGACCTGTCCGCTTT: the PBM binding z-score in experiment [1] was 1.44; in [2], 1.56; in [3], 0.0539; in experiment [4], 1.3; in experiment [5] it was -0.489; in experiment [6], 1.9. The PBM binding z-score was 0.19 in experiment [7]; 0.86 in experiment [8]; -0.764 in experiment [9]; 0.0778 in experiment [10]; 0.156 in [11]; 0.0592 in experiment [12]. Besides, the PBM binding z-score in experiment [13] was -1.1; in experiment [14] it was -2.09; in [15] it was 1.39; in experiment [16] it was 1.69; in experiment [17] it was -0.272; in experiment [18], 2.2. In addition, the PBM binding z-score is -0.193 in experiment [19] and 3.22 in [20].

Consider TCATATAGGTATACAGGTGAAAGTCCGTAAGTTA, for which the PBM binding z-score in experiment [1] was 1.01; in experiment [2], 1.13; in experiment [3], 0.26; in experiment [4], 1.2; in [5], 0.257; in experiment [6] it was 1.9. Further, the PBM binding z-score in experiment [7] came to 2.4; in [8] it was 3.24; in experiment [9] it was 3.8; in experiment [10] it was 3.58; in experiment [11], 2.8; in [12] it was 2.54. Besides, the PBM binding z-score stood at 0.449 in [13]; 1.54 in [14]; 1.33 in experiment [15]; 0.873 in experiment [16]; 0.816 in experiment [17]; 1.03 in experiment [18]. The results for the PBM binding z-score in experiment [19] and in [20] were 1.2 and 0.603, respectively.

On to CGAACTAGGTCAAGGACAGTGGATCTCCGCACGC, for which the PBM binding z-score in experiment [1] is 3.06; in experiment [2], 1.85; in [3], -0.0741; in [4] it was 1.23; in [5], -0.565; in experiment [6], 4.31. The PBM binding z-score was found to be 6.9 in experiment [7]; 6.1 in experiment [8]; 3.35 in [9]; 5.72 in [10]; 8.19 in experiment [11]; 7.79 in [12]. The PBM binding z-score is 1.43 in experiment [13]; 0.272 in experiment [14]; 0.876 in experiment [15]; 0.906 in [16]; -0.161 in experiment [17]; 1.62 in experiment [18]. Further, the PBM binding z-score in [19] came to 0.0729; in [20] it was 3.84.

In the case of CAAACTAGGTCAAAGAGGTCAAAGTCCGTGCGTA, the PBM binding z-score in experiment [1] was determined as 6.71; in experiment [2], 6.33; in experiment [3], 6.39; in experiment [4] it was 5.91; in experiment [5] it was 2.23; in experiment [6], 6.17. Moreover, the PBM binding z-score in experiment [7] worked out at 8.55; in experiment [8], 7.69; in [9], 6.36; in experiment [10], 7.64; in experiment [11], 8.36; in experiment [12], 8.45. Besides, the PBM binding z-score in experiment [13] turned out to be 2.17; in [14] it was 1.31; in experiment [15] it was 5.02; in experiment [16], 6.37; in [17], 10.5; in experiment [18], 6.42. Moreover, the PBM binding z-score in [19] was found to be 2.57; in experiment [20], 4.77.

On to ACTCGGAGGACAAAAGTCAGAGCTACGCCAGTGA, for which the PBM binding z-score was -0.293 in experiment [1]; -0.245 in experiment [2]; -0.424 in [3]; -0.518 in experiment [4]; -0.302 in experiment [5]; 0.347 in [6]. Moreover, the PBM binding z-score in experiment [7] is 1.41; in experiment [8] it was 2.68; in experiment [9], 0.796; in [10], 2.08; in experiment [11], 0.176; in [12], -0.114. Moreover, the PBM binding z-score in experiment [13] is -1.08; in experiment [14], -0.828; in experiment [15], 0.0197; in experiment [16], -0.626; in experiment [17], -0.332; in experiment [18] it was -0.564. Besides, the PBM binding z-score in experiment [19] is -0.279; in experiment [20], 0.928.

On to CCTTACGGGTCAAGGTGATAGCACGGGTGGTACG, for which the PBM binding z-score is 5.64 in experiment [1]; 3.5 in experiment [2]; -0.313 in experiment [3]; 2.67 in experiment [4]; -0.389 in [5]; 4.8 in experiment [6]. For the same sequence, the PBM binding z-score is 4.43 in experiment [7]; 4.52 in experiment [8]; 1.62 in experiment [9]; 3.34 in experiment [10]; 1.85 in experiment [11]; 3.49 in experiment [12]. The PBM binding z-score is -0.115 in experiment [13]; -0.375 in experiment [14]; 1.63 in experiment [15]; 2.89 in experiment [16]; -0.103 in experiment [17]; 3.84 in experiment [18]. In addition, the PBM binding z-score was 0.455 in [19] and 4.11 in experiment [20].

On to CCGAGTAGGGTATGGGGCATTCAGGCAACGGTGA, for which the PBM binding z-score is -0.164 in experiment [1]; -0.318 in [2]; -0.305 in experiment [3]; 0.261 in experiment [4]; -0.00353 in [5]; 1.14 in experiment [6]. The PBM binding z-score in experiment [7] was determined as 2.09; in experiment [8], 3.6; in [9], 1.5; in experiment [10], 3.18; in experiment [11], 0.659; in [12], 1.58. Also, the PBM binding z-score in [13] is -0.658; in experiment [14] it was -0.796; in [15], 0.951; in [16], -0.379; in experiment [17] it was -0.14; in [18] it was -0.154. Besides, the PBM binding z-score stood at 0.135 in experiment [19] and 0.278 in experiment [20].
